PubChem BioAssay (NCATS)
Where “and” joins values, the source holds several entries; their conditions need not be identical. Equal values may be shown once. Results filed as inconclusive are left out. The source holds several records for some structures; these can differ, active in one and inactive in another. Calls of active or inactive are those of the source. Unless noted, calls follow the shape of the full dose curve.

What was measured:
[1] = Primary qHTS for inhibitors of SARS-S pseudo-typed particle cell entry (AID 1479145); also: nearly all actives have a fitted effect of over 45% in size; also: potency is read from the fitted curve at half-maximal effect; as to activity change, negative = inhibition: series mostly up to about 57 µM; % is scaled to controls: 0 for no effect and ±100 for the full control effect
[2] = Primary qHTS for Huh7 cytotoxicity: counterscreen for inhibitors of MERS-S pseudotyped particle cell entry (AID 1479147)
[3] = Primary qHTS for inhibitors of MERS-S pseudo-typed particle cell entry (AID 1479149); also: nearly all actives have a fitted effect of over 60% in size; also: potency is read from the fitted curve at half-maximal effect
[4] = Primary qHTS for Vero E6 cytotoxicity: counterscreen for inhibitors of SARS-S pseudo-typed particle cell entry (AID 1479150)
[5] = Primary qHTS for inhibitors of La Crosse Virus (LACV) - induced cell death in SH-SY5Y cells (AID 1508616; active = well fitted curve in the direction sought with a large enough effect; an effect the other way counts as inactive or inconclusive;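 also: top concentration of the series differs between compounds; 0% = infected DMSO wells and 100% = uninfected DMSO wells; higher means more rescue of cells from virus-induced death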)
Method in brief: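 Rescue of virus-induced death was read as ATPLite luminescence after 6 days at 37C, scaled between DMSO wells with LACV and without virus. Cells were SH-SY5Y, 6000/well, infected at 0.01 MOI after compound addition.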

[6] = target: Calcium and integrin-binding protein 1 (Homo sapiens) (UniProt Q99828); assay: Validation qHTS for Identification of Calcium Integrin Binding protein 1 (CIB1) Competitor (AID 1508618; active = well fitted curve in the direction sought with a large enough effect; an effect the other way counts as inactive or inconclusive; also: % is scaled to controls: 0 for no effect and ±100 for the full control effect)
Chain of Calcium and integrin-binding protein 1 (Homo sapiens) (Q99828 whole entry, looked up): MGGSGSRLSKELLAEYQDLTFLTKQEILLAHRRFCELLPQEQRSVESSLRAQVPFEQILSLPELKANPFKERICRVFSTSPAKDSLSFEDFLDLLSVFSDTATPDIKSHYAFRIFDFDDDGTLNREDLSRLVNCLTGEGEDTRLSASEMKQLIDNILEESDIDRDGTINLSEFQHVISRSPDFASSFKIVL
Method in brief: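 CIB1-GST (1 uM final) incubated 15 min at room temperature with compounds (up to 114 uM), then FITC-labelled alphaIIb peptide (100 nM) added. FP read (Ex 480/Em 540) after 15 min, pH 7.4 buffer containing 5 mM CaCl2.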

[7] = target: Calcium and integrin-binding protein 1 (Homo sapiens) (UniProt Q99828); assay: Primary qHTS for Identification of Calcium Integrin Binding Protein 1 (CIB1) Competitor (AID 1508620; active = well fitted curve in the direction sought with a large enough effect; an effect the other way counts as inactive or inconclusive;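 also: GST tagged CIB1 binding a fluorescein labelled alphaIIb integrin peptide tracer; top concentration of the series differs between compounds; % is scaled to controls: 0 for no effect and ±100 for the full control effect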)
Method in brief: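 CIB1-GST (1 uM final) and compound incubated 15 min at room temperature before adding FITC-alphaIIb peptide tracer (100 nM final). Competition for binding read by fluorescence polarization (ex 480, em 540) after another 15 min at room temperature.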

[8] = Primary qHTS for small molecule stabilizers of the endoplasmic reticulum resident proteome: Secreted ER Calcium Modulated Protein (SERCaMP) assay (AID 1508630; active = well fitted curve in the direction sought with a large enough effect; an effect the other way counts as inactive or inconclusive; also: % is scaled to controls: 0 for no effect and ±100 for the full control effect)
Method in brief: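 The SH-SY5Y reporter protocol was run at 3 concentrations up to 38.3 uM (primary) or 11 concentrations (follow-up): 16 h compound, 100 nM thapsigargin for 4 h, then extracellular luciferase luminescence.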

[9] = A High-Content qHTS Against Drug Library for the Identification of Small Molecules that Inhibit DYT1 Early Onset Primary Dystonia-Associated Cell Pathology (AID 1645839); also: potency is read from the fitted curve at half-maximal effect; as to % pathology change, negative = correction: series mostly up to about 46 µM
Method in brief: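 High-content imaging quantified EGFP-TorsinA mislocalization in HEK293-derived cells inducibly expressing DYT1 mutant torsinA, after 48 h exposure to compound given together with tetracycline induction. Cell count served as a toxicity channel alongside %pathology.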

[10] = Cytotoxicity counterscreen for inhibitors of SARS-CoV-2 cell entry (AID 1645845); also: nearly all actives have a fitted effect of over 50% in size
Method in brief: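 ATP-content luminescence (ATPLite 1step, 15 min RT) read after 48 h compound exposure of Expi293F cells stably expressing human ACE2; normalized to cells-only wells and media-only wells.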

[11] = target: Cytochrome P450 2D6 (Homo sapiens) (UniProt P10635); assay: Cytochrome P450 family 2 subfamily D member 6 (CYP2D6) small molecule antagonists: luciferase biochemical (cell-free) qHTS assay (AID 1645840; active = well fitted curve in the direction sought with a large enough effect in the repeat runs; an effect the other way counts as inactive or inconclusive; also: nearly all actives have a fitted effect of over 55% in size; also: potency is read from the fitted curve at half-maximal effect)
Chain of Cytochrome P450 2D6 (Homo sapiens) (P10635 whole entry, looked up): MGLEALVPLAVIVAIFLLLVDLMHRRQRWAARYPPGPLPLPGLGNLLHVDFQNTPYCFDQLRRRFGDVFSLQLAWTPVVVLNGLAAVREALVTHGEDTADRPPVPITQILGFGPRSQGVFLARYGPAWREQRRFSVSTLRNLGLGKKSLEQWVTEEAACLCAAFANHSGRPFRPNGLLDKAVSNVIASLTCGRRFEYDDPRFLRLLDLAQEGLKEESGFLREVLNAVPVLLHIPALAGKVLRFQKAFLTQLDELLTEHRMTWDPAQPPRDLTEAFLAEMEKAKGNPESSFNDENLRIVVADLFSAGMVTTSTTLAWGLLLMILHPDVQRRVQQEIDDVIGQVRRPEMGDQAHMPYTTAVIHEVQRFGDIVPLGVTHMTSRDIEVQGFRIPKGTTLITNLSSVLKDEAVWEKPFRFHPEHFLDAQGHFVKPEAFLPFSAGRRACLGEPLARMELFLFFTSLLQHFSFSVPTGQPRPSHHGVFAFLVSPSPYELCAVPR
Method in brief: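 P450-Glo CYP2D6 system: proluciferin substrate converted by enzyme to luciferin, read by luminescence proportional to activity. Enzyme-substrate mix with compound 10 min at room temperature, then NADPH regeneration 1 h before detection reagent.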

[12] = target: Cytochrome P450 2C9 (Homo sapiens) (UniProt P11712); assay: Cytochrome P450 family 2 subfamily C member 9 (CYP2C9) small molecule antagonists: luciferase biochemical (cell-free) qHTS assay (AID 1645842; active = well fitted curve in the direction sought with a large enough effect in the repeat runs; an effect the other way counts as inactive or inconclusive; also: nearly all actives have a fitted effect of over 55% in size; also: potency is read from the fitted curve at half-maximal effect)
Chain of Cytochrome P450 2C9 (Homo sapiens) (P11712 whole entry, looked up): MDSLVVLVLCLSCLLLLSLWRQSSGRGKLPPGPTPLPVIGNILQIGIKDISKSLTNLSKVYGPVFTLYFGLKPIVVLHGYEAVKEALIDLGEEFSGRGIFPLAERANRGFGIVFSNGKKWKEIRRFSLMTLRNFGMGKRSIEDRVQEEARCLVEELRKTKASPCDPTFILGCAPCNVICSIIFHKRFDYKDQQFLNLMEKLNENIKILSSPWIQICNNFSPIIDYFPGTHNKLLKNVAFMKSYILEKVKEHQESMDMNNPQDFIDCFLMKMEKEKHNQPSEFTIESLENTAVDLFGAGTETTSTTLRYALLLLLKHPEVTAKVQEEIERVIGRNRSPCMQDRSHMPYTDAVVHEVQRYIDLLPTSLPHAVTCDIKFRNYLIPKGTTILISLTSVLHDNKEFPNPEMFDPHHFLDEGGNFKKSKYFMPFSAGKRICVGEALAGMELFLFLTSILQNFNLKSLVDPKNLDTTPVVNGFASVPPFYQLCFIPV
Method in brief: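 P450-Glo CYP2C9 system: proluciferin substrate with enzyme in mix containing 0.4% BSA, 10 min at room temperature, then NADPH regeneration solution added and incubated 1 h at 37C. Detection reagent stopped reaction; luminescence read after 20 min as RLU.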

[13] = Confirmatory qHTS for VERO E6 Cytotoxicity Assay: Counterscreen for SARS-CoV-2 CPE Assay (AID 1508605); also: nearly all actives have a fitted effect of over 60% in size; also: potency is read from the fitted curve at half-maximal effect
[14] = Confirmatory qHTS for activators (rescue) of SARS-CoV-2 Cytopathic Effect (CPE) (AID 1508606); also: potency is read from the fitted curve at half-maximal effect; nearly all actives have a fitted effect of over 70% in size
[15] = Cell Viability qHTS for small molecule stabilizers of the endoplasmic reticulum resident proteome (AID 1508629; active = well fitted curve in the direction sought with a large enough effect; an effect the other way counts as inactive or inconclusive;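 also: potency is read from the fitted curve at half-maximal effect; compound exposure about 46 h in total before the viability read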); conditions: cell viability counter-screen, 100 nM thapsigargin for final 4 h
[16] = target: Cytochrome P450 3A4 (Homo sapiens) (UniProt P08684); assay: Cytochrome P450 family 3 subfamily A member 4 (CYP3A4) small molecule antagonists: luciferase qHTS assay (AID 1645841; active = well fitted curve in the direction sought with a large enough effect in the repeat runs; an effect the other way counts as inactive or inconclusive; also: nearly all actives have a fitted effect of over 45% in size)
Chain of Cytochrome P450 3A4 (Homo sapiens) (P08684 whole entry, looked up): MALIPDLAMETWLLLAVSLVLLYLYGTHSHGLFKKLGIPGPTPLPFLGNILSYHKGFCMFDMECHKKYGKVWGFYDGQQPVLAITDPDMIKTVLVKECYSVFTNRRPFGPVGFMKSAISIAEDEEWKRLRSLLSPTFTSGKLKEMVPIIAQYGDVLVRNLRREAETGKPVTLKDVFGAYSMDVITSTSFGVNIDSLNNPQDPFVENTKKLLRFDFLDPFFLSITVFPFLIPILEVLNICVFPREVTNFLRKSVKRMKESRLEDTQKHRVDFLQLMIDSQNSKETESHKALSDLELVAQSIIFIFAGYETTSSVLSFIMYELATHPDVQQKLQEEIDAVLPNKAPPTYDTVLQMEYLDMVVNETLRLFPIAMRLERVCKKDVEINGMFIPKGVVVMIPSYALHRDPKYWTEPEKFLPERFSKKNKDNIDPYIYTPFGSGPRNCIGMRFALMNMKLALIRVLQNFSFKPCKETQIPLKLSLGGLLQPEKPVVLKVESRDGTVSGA
Method in brief: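 Luminescent CYP3A4 activity readout: compounds plus enzyme-substrate mix 10 min at room temperature, reaction started with NADPH regenerating system for 1 h, stopped with detection reagent, read after 20 min. Ketoconazole served as control.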

CC12CC3CC(C)(C1)CC(N)(C3)C2
inactive: Potency [1] | Potency [2] | Potency [3] | Potency [4]

O=C(O)c1cn(C2CC2)c2cc(N3CCNCC3)c(F)cc2c1=O
inactive: Potency [1] | Potency [2] | Potency [3] | Potency [4]

Cc1ncc(CNC(=O)N(CCCl)N=O)c(N)n1
inactive: Potency [1] | Potency [2] | Potency [3] | Potency [4] | Potency [5] | Potency [6] | Potency [7] | outcome [8] | Potency [9] | Potency [10]

CN/C(=C\[N+](=O)[O-])NCCSCc1ccc(CN(C)C)o1
inactive: Potency [1] | Potency [2] | Potency [3] | Potency [4]

NCC(O)c1ccc(O)cc1 (stereo unspecified)
inactive: Potency [1] | Potency [2] | Potency [3] | Potency [4] | Potency [5] | Potency [6] | Potency [7] | outcome [8] | Potency [9] | Potency [11] | Potency [12]

NCC(CC(=O)O)c1ccc(Cl)cc1 (stereo unspecified)
inactive: activity change, negative = inhibition [1] -11.8% [at 0.573 µM] | outcome [2] inactive [at 0.573 µM] | outcome [3] inactive [at 0.573 µM] | outcome [4] inactive [at 0.573 µM] | Potency [5] | Potency [6] | activity change, negative = inhibition [7] 5.6% [at 1.07 µM] | outcome [8] | % pathology change, negative = correction [9] 14.6% [at 0.369 µM] | activity change, negative = inhibition [11] 14.3% [at 0.91 µM] | activity change, negative = inhibition [12] 15.7% [at 0.91 µM] | activity change, negative = cytotoxicity [10] 1.92% [at 0.702 µM]

C#CCN(C)[C@H](C)Cc1ccccc1
active: Potency [11] 13.8 µM
inactive: Potency [1] | Potency [2] | Potency [3] | Potency [4] | Potency [5] | Potency [7] | outcome [8] | Potency [9] | Potency [12]

CC(=O)SC[C@@H](C)C(=O)N1CCC[C@H]1C(=O)N[C@@H](Cc1ccccc1)C(=O)O
inactive: Potency [1] | Potency [2] | Potency [3] | Potency [4]

CCCN[C@H]1CCc2nc(N)sc2C1
inactive: Potency [1] | Potency [2] | Potency [3] | Potency [4]

Nc1ccncc1
inactive: Potency [1] | Potency [2] | Potency [3] | Potency [4] | Potency [5] | Potency [6] | Potency [7] | outcome [8] | Potency [9] | Potency [10]

Cc1c(O)cccc1C(=O)N[C@@H](CSc1ccccc1)[C@H](O)CN1C[C@H]2CCCC[C@H]2C[C@H]1C(=O)NC(C)(C)C
inactive: Potency [1] | Potency [2] | Potency [3] | Potency [4]
active: Potency [13] 12.6 µM | Potency [14] 3.16 µM

O=C1OCCN1/N=C/c1ccc([N+](=O)[O-])o1
inactive: Potency [1] | Potency [2] | Potency [3] | Potency [4]

CO[C@H]1C=CO[C@@]2(C)Oc3c(C)c(O)c4c(O)c(c(/C=N/N5CCN(C)CC5)c(O)c4c3C2=O)NC(=O)/C(C)=C\C=C[C@H](C)[C@H](O)[C@@H](C)[C@@H](O)[C@@H](C)[C@H](OC(C)=O)[C@@H]1C
inactive: Potency [1] | Potency [2] | Potency [3] | Potency [4]

CC(COc1ccccc1)N(CCCl)Cc1ccccc1 (stereo unspecified)
inactive: Potency [1] | Potency [2] | Potency [3] | Potency [4]

C[C@@H](O)[C@H]1C(=O)N2C(C(=O)O)=C(S[C@@H]3CN[C@H](C(=O)N(C)C)C3)[C@H](C)[C@H]12
inactive: Potency [1] | Potency [2] | Potency [3] | Potency [4]

NCCC(O)(P(=O)(O)O)P(=O)(O)O
inactive: Potency [1] | Potency [2] | Potency [3] | Potency [4]

COc1cc2ncnc(Nc3ccc(F)c(Cl)c3)c2cc1OCCCN1CCOCC1
active: Potency [1] 12.6 µM

Oc1cccc2cccnc12
inactive and 3.55 µM (active): Potency [3]
active: Potency [15] 20 µM
31.6 µM (active) and inactive: Potency [9]
inactive: Potency [1] | Potency [2] | Potency [4] | Potency [5] | Potency [7] | outcome [8] | Potency [11] | outcome [16] | Potency [10]

CC1=NS(=O)(=O)c2cc(Cl)ccc2N1
inactive: Potency [1] | Potency [2] | Potency [3] | Potency [4]

CC[C@@H]([C@H](C)O)n1ncn(-c2ccc(N3CCN(c4ccc(OC[C@@H]5CO[C@@](Cn6cncn6)(c6ccc(F)cc6F)C5)cc4)CC3)cc2)c1=O
inactive: Potency [2] | Potency [4]
active: Potency [1] 14.1 µM | Potency [3] 12.6 µM

CN(C)CCCN1c2ccccc2CCc2ccc(Cl)cc21
active: Potency [1] 28.2 µM | Potency [3] 11.2 µM
inactive: Potency [2] | Potency [4]

C[C@]12CC[C@H]3[C@@H](CCC4=CC(=O)CC[C@@H]43)[C@@H]1CC[C@@H]2OC(=O)CCc1ccccc1
inactive: Potency [1] | Potency [2] | Potency [3] | Potency [4] | Potency [5] | Potency [7] | outcome [8] | Potency [9] | Potency [11] | outcome [16] | Potency [10]
active: Potency [12] 27.5 µM

Clc1ccc2c(c1)C(N1CCNCC1)=Nc1ccccc1O2
inactive: Potency [1] | Potency [2] | Potency [3] | Potency [4] | Potency [13] | Potency [10]

Cc1ccc(C)c(OCCCC(C)(C)C(=O)O)c1
inactive: Potency [1] | Potency [2] | Potency [3] | Potency [4]

NCC1(CC(=O)O)CCCCC1
inactive: Potency [1] | Potency [2] | Potency [3] | Potency [4] | Potency [5] | Potency [6] | Potency [7] | outcome [8] | Potency [9] | Potency [11] | Potency [12] | Potency [10]

Cc1cccc(C)c1OCC(C)N (stereo unspecified)
inactive: Potency [1] | Potency [2] | Potency [3] | Potency [4]

O=c1n(CCCN2CCN(c3cccc(Cl)c3)CC2)nc2ccccn12
inactive: Potency [1] | Potency [2] | Potency [3] | Potency [4]
